Source: PubChem BioAssay AID1159580 (chemical genetic matrix, 2015)
The campaign covered roughly 5,500 compounds. About 2,000 (36%) were called active. Inconclusive results (about 18%) are left out. Cut-off read from the data, not from the text of the source: active = normalized growth mostly below about 0.91 (no sharp cut-off); inconclusive = no clear call, values can overlap the other calls; inactive = mostly above about 0.92. The list shows a part of the results.

Assay: chemical genetic growth profiling, strain panel (AID 1159580);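 note: tested at 20 µM; growth read once vehicle control cultures reached saturation at 30 °C; 1 = growth at the plate median or of vehicle wells; lower values mean less growth of the strain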
Details: S. cerevisiae deletion strains, growth OD
[1] = locus YAL013W, strain DEP1, stronger effect = lower value
[2] = locus YBR229C, strain ROT2, stronger effect = lower value
[3] = locus YDL101C, strain DUN1, stronger effect = lower value
[4] = locus YDR150W, strain NUM1, stronger effect = lower value
[5] = locus YEL061C, strain CIN8, stronger effect = lower value
[6] = locus YGR078C, strain PAC10, stronger effect = lower value
[7] = locus YHR030C, strain SLT2, stronger effect = lower value
[8] = locus YHR087W, strain rtc3, stronger effect = lower value
[9] = locus YJL187C, strain SWE1, stronger effect = lower value
[10] = locus YJR043C, strain POL32, stronger effect = lower value
[11] = locus YJR075W, strain HOC1, stronger effect = lower value
[12] = locus YLR039C, strain RIC1, stronger effect = lower value
[13] = locus YLR058C, strain SHM2 (second series), stronger effect = lower value
[14] = locus YLR085C, strain ARP6, stronger effect = lower value
[15] = locus YLR262C, strain YPT6, stronger effect = lower value
[16] = locus YML094W, strain GIM5, stronger effect = lower value
[17] = locus YMR219W, strain ESC1, stronger effect = lower value
[18] = locus YMR263W, strain SAP30, stronger effect = lower value
[19] = locus YMR307W, strain GAS1, stronger effect = lower value
[20] = locus YNL153C, strain GIM3, stronger effect = lower value
[21] = locus YNL298W, strain CLA4 (second series), stronger effect = lower value
[22] = locus YNL322C, strain KRE1, stronger effect = lower value
[23] = locus YNR030W, strain Alg12, stronger effect = lower value
[24] = locus YPL055C, strain LGE1, stronger effect = lower value
[25] = locus YPL241C, strain CIN2, stronger effect = lower value
[26] = locus YPR135W, strain CTF4, stronger effect = lower value

Measured: normalized growth

FC(F)(F)c1ccc(-n2cncn2)nc1
active: [14] 1.24 [resistant]
inactive: [1] 1.03 | [2] 1.01 | [3] 1 | [4] 0.988 | [5] 1.01 | [6] 1.01 | locus YGR229C, strain SMI1, stronger effect = lower value 1.01 | [7] 1.09 | [8] 1.02 | [9] 1.01 | [10] 1.02 | [11] 0.99 | [12] 1.04 | [13] 1 | [15] 1.01 | [16] 1.07 | [17] 1.01 | [18] 1.01 | [19] 1.08 | [20] 0.996 | [21] 1.07 | [22] 1 | [23] 1.04 | locus YOL006C, strain TOP1, stronger effect = lower value 1.25 | [24] 1.07 | [25] 1 | [26] 1.15

Nc1ccc(N2CCN(c3ccc(C(F)(F)F)cn3)CC2)nc1
inactive: locus YAR019C, strain CDC15, stronger effect = lower value 0.974 | locus YBL105C, strain PKC1, stronger effect = lower value 0.984 | locus YBR135W, strain CKS1, stronger effect = lower value 0.969 | locus YBR136W, strain MEC1, stronger effect = lower value 0.983 | locus YBR160W, strain CDC28, stronger effect = lower value 0.964 | locus YDL017W, strain CDC7, stronger effect = lower value 0.98 | locus YDL028C, strain MPS1, stronger effect = lower value 0.949 | [3] 0.987 | locus YDL108W, strain KIN28, stronger effect = lower value 0.966 | locus YDL132W, strain cdc53, stronger effect = lower value 0.992 | locus YDL214C, strain PRR2, stronger effect = lower value 0.927 | locus YDR052C, strain DBF4, stronger effect = lower value 0.988 | locus YDR054C, strain cdc34, stronger effect = lower value 0.994 | locus YDR226W, strain ADK1, stronger effect = lower value 0.975 | locus YDR477W, strain SNF1, stronger effect = lower value 0.862 | locus YER123W, strain YCK3, stronger effect = lower value 0.879 | locus YER133W, strain GLC7, stronger effect = lower value 0.916 | locus YFL009W, strain cdc4, stronger effect = lower value 0.968 | locus YFL029C, strain CAK1, stronger effect = lower value 0.971 | locus YFR003C, strain YPI1, stronger effect = lower value 0.981 | locus YFR019W, strain FAB1, stronger effect = lower value 0.862 | locus YFR028C, strain CDC14, stronger effect = lower value 0.982 | locus YGR040W, strain KSS1, stronger effect = lower value 0.865 | locus YGR052W, strain FMP48, stronger effect = lower value 0.968 | locus YGR092W, strain DBF2, stronger effect = lower value 0.722 | locus YHR079C, strain IRE1, stronger effect = lower value 0.948 | locus YHR082C, strain KSP1, stronger effect = lower value 0.966 | locus YHR205W, strain SCH9, stronger effect = lower value 0.986 | locus YIL147C, strain SLN1, stronger effect = lower value 0.973 | locus YJL095W, strain BCK1, stronger effect = lower value 0.809 | locus YJL128C, strain PBS2, stronger effect = lower value 1.02 | locus YJL157C, strain FAR1, stronger effect = lower value 0.921 | locus YJR016C, strain ILV3, stronger effect = lower value 0.976 | locus YJR066W, strain TOR1 (second series), stronger effect = lower value 0.775 | locus YJR066W, strain TOR1, stronger effect = lower value 0.879 | locus YKL048C, strain ELM1, stronger effect = lower value 1.03 | locus YKL067W, strain YNK1, stronger effect = lower value 0.91 | locus YKL101W, strain HSL1, stronger effect = lower value 0.98 | locus YKL193C, strain SDS22, stronger effect = lower value 0.983 | locus YKL203C, strain TOR2, stronger effect = lower value 0.976 | locus YLR113W, strain HOG1, stronger effect = lower value 0.991 | locus YLR133W, strain CKI1, stronger effect = lower value 0.96 | locus YLR403W, strain SFP1, stronger effect = lower value 0.9 | locus YML070W, strain DAK1, stronger effect = lower value 0.917 | locus YMR001C, strain CDC5, stronger effect = lower value 0.977 | locus YMR205C, strain PFK2 (second series), stronger effect = lower value 0.952 | locus YMR277W, strain FCP1, stronger effect = lower value 0.952 | locus YNL006W, strain LST8, stronger effect = lower value 0.967 | locus YNL020C, strain ARK1, stronger effect = lower value 0.95 | locus YNL161W, strain CBK1, stronger effect = lower value 0.991 | locus YNL183C, strain NPR1, stronger effect = lower value 1.01 | locus YNL207W, strain RIO2, stronger effect = lower value 0.959 | locus YNL222W, strain SSU72, stronger effect = lower value 0.956 | locus YNL307C, strain MCK1 (second series), stronger effect = lower value 0.916 | locus YOL078W, strain AVO1, stronger effect = lower value 0.982 | locus YOL136C, strain PFK27, stronger effect = lower value 0.928 | locus YOR061W, strain CKA2, stronger effect = lower value 0.943 | locus YOR119C, strain RIO1, stronger effect = lower value 0.923 | locus YOR231W, strain MKK1, stronger effect = lower value 0.904 | locus YOR329C, strain SCD5, stronger effect = lower value 0.986 | locus YPL031C, strain PHO85, stronger effect = lower value 0.876 | locus YPL153C, strain RAD53, stronger effect = lower value 0.835 | locus YPL204W, strain HRR25, stronger effect = lower value 0.828 | locus YPL209C, strain IPL1, stronger effect = lower value 0.991 | locus YPL256C, strain CLN2, stronger effect = lower value 0.983 | locus YPR025C, strain CCL1, stronger effect = lower value 0.981 | locus YPR106W, strain ISR1, stronger effect = lower value 1.01 | locus YPR111W, strain DBF20, stronger effect = lower value 1.02 | strain NNK1, stronger effect = lower value 0.984 | strain TSCII, stronger effect = lower value 0.97
active: [7] 0.724

Cc1onc(-c2c(F)cccc2Cl)c1C(=O)N1CCN(c2ncccc2C(F)(F)F)CC1
inactive: [1] 0.98 | [2] 0.975 | [3] 0.977 | locus YDL134C, strain PPH21, stronger effect = lower value 0.993 | [4] 0.972 | [5] 0.952 | [6] 1.01 | [7] 0.928 | [8] 0.964 | [9] 0.988 | [10] 1 | [11] 1.01 | locus YKL190W, strain CNB1, stronger effect = lower value 1 | [12] 0.993 | [13] 0.987 | [14] 1.02 | [15] 0.98 | [16] 0.969 | [17] 0.984 | [18] 1.01 | [19] 1.07 | [20] 1 | [21] 0.965 | [22] 0.977 | [23] 0.99 | [24] 0.977 | [25] 1.08 | [26] 0.993
